HCT116 PTEN-null: growth suppression of PTEN-null HCT116, primary screen, cell-based, CellTiter-Glo | HCT116 PTEN-null viability, 60 h; hits give low values | viability, % at 10 µM | 140,000 compounds, 1.2% hits;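 active = viability at or below a set limit, 4 SD under the median of all tested compounds, cut at about 3.7% in these data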;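 note: PTEN knockout HCT116 line with beta catenin targeted HCT116 as companion control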
ROMK mod: ROMK potassium channel modulators, primary screen, cell-based, thallium flux, MLSMR library; Tet-inducible ROMK, thallium flux fluorescence; actives lie on both sides; B-score at 10 µM; ATP-sensitive inward rectifier potassium channel 1 (Homo sapiens), P48048; AID 1918, 2009; 130,000 compounds, 2% hits;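 active = signal ratio slope over the read window, or its plate-corrected B-score, at least 3 SD from the plate mean, either direction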;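 note: B-score of the F/F0 ratio slope over 7 to 12 s after thallium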
Target sequence (P48048 whole entry, looked up): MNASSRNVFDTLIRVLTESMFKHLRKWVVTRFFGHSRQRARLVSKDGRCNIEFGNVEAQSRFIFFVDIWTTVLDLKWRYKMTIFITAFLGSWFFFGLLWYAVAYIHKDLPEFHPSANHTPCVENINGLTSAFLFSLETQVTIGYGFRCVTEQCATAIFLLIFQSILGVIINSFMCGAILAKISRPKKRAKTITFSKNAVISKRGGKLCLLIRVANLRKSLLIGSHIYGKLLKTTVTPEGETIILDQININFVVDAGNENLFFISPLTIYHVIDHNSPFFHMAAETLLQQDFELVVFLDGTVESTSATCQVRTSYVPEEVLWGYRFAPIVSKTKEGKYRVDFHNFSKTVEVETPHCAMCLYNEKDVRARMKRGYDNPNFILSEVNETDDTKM
p97 ATPase inh: inhibitors of human p97 ATPase, primary screen, biochemical | 220,000 compounds, 0.42% hits | inhibition, % at 8 µM | AID 1481, 2009 | recombinant p97 ATPase, Kinase-Glo ATP luminescence, 3 h | Transitional endoplasmic reticulum ATPase (Homo sapiens), P55072; in the data active = inhibition above about 15%;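 note: 0% = DMSO vehicle and 100% = wells lacking enzyme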
INS promoter inh: inhibitors of insulin promoter-driven GFP, primary screen, imaging, TRM-6 cells (human fetal islet line), eGFP reporter, cell count; 130,000 compounds, 0.9% hits; inhibition, % at 2 µM; reporter expression induced with tamoxifen;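 active = inhibition above the mean plus 3 SD, with well images judged a real hit on visual review, cut at about 60% in these data, passing the limit was not always enough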
HCT116 bCat-KO: primary screen for growth suppressors in beta-catenin knockout HCT116 cells (colon tumor, human); HCT116 beta-catenin knockout viability, CellTiter-Glo, 60 h; hits give low values; 140,000 compounds, 1.5% hits; AID 818, 2007; viability, % at 10 µM;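 active = viability at or under a set limit, the compound median less 4 SD, cut at about 6% in these data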;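 note: 0% = Hyamine 1622 control at 20 µM and 100% = untreated cell control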
Lmaj promast: Leishmania major promastigote growth inhibition, primary screen; inhibition, % at 10 µM; Leishmania major promastigotes, resazurin fluorescence viability; 200,000 compounds, 9% hits; in the data active = inhibition above about 50%;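 note: promastigotes grown with compound for 44 hours at 28 °C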
Active calls of the source: *. Rows were chosen to be rich in hits. Some 10% of all compounds tested hit in one or more screens of this group.

Results for CCCCOC(=O)C(C#N)c1nc2ccccc2nc1N1CCN(Cc2ccc3c(c2)OCO3)CC1 (stereo unspecified) ?
HCT116 PTEN-null: 72.4; ROMK mod: -0.102; p97 ATPase inh: 5.6; INS promoter inh: 9.1; HCT116 bCat-KO: 73.5; Lmaj promast: 69.2*

Results for CC1=C(C)CC(C(=O)NNC(=O)c2cccc(Cl)c2)C(C(=O)O)C1 (stereo unspecified) ?
HCT116 PTEN-null: 102.3; ROMK mod: 0.408; p97 ATPase inh: 4.2; INS promoter inh: 0.0; HCT116 bCat-KO: 93.0; Lmaj promast: -7.4

How did CC(C)c1cc(NCC2CCCO2)n2c(nc3ccccc32)c1C#N (stereo unspecified) do in these assays?
HCT116 PTEN-null: 79.3; ROMK mod: 0.926; p97 ATPase inh: 1.2; INS promoter inh: -78.6; HCT116 bCat-KO: 83.0; Lmaj promast: 56.7*

What do the screens show for `CCOc1ccc(NC(=S)Nc2ccc(OCc3ccccc3)cc2)cc1`?
HCT116 PTEN-null: 104.0; ROMK mod: 0.401; p97 ATPase inh: -1.2; INS promoter inh: 13.8; HCT116 bCat-KO: 99.4; Lmaj promast: 51.6*

What do the screens show for `COc1cccc(NC(=O)CN(c2ccc([N+](=O)[O-])cc2)S(=O)(=O)c2ccccc2)c1`?
HCT116 PTEN-null: 73.6; p97 ATPase inh: 5.0; INS promoter inh: 33.3; HCT116 bCat-KO: 86.5; Lmaj promast: 97.6*

What do the screens show for `CCOc1ccc(N2C(=O)C3C(c4ccc(O)cc4)NC(CCSC)(C(=O)OC)C3C2=O)cc1` (stereo unspecified)?
ROMK mod: 0; p97 ATPase inh: 4.8; INS promoter inh: 0.0; Lmaj promast: -4.0

What do the screens show for `O=C(c1ccccc1)c1ccc(N2CCOCC2)c(NC(=O)c2ccco2)c1`?
HCT116 PTEN-null: 67.4; ROMK mod: -1.01; p97 ATPase inh: 0.8; INS promoter inh: 2.9; HCT116 bCat-KO: 82.7; Lmaj promast: 63.7*

Results for CCN(CC)c1ccc2c(C)c(CN3CCOCC3)c(=O)oc2c1 ?
HCT116 PTEN-null: 86.6; ROMK mod: -1.98; p97 ATPase inh: -3.1; HCT116 bCat-KO: 77.2; Lmaj promast: 100.2*

What do the screens show for `c1ccc(-c2ccccc2-c2nc(-c3ccncc3)no2)cc1`?
HCT116 PTEN-null: 90.3; p97 ATPase inh: -0.2; INS promoter inh: 78.7*; HCT116 bCat-KO: 97.7; Lmaj promast: 14.8

How did CCOC(=O)Cc1csc(NS(=O)(=O)c2ccc(Cl)cc2)n1 do in these assays?
HCT116 PTEN-null: 100.6; ROMK mod: -0.894; p97 ATPase inh: -3.9; INS promoter inh: 21.1; HCT116 bCat-KO: 93.1; Lmaj promast: 50.4*

What do the screens show for `NC(=O)c1ccc[n+](CC(=O)c2ccc(F)cc2)c1`?
p97 ATPase inh: 1.2

What do the screens show for `CC1CCc2nc3sc4c(c3c(N)c2C1)CCCC4` (stereo unspecified)?
HCT116 PTEN-null: 57.1; ROMK mod: 0.05; p97 ATPase inh: 4.3; INS promoter inh: -69.2; HCT116 bCat-KO: 61.4; Lmaj promast: 91.8*

How did CC(C)CN(CC(C)C)C(=O)CCCC(=O)N(CC(C)C)CC(C)C do in these assays?
HCT116 PTEN-null: 85.3; ROMK mod: -1.09; p97 ATPase inh: -5.3; INS promoter inh: -33.3; HCT116 bCat-KO: 85.4; Lmaj promast: -2.6

What do the screens show for `COc1ccc(CCNC(=O)N2CCOCC2)cc1`?
HCT116 PTEN-null: 98.6; ROMK mod: 1; p97 ATPase inh: -3.4; INS promoter inh: -75.0; HCT116 bCat-KO: 98.9; Lmaj promast: -4.3

Results for CCO[C@H]1OC(C(=O)N2CCN(Cc3ccccc3)CC2)=C[C@@H](C2CCCCC2)[C@@H]1CCCO ?
p97 ATPase inh: -6.4; Lmaj promast: 4.1

How did CN(c1ccccc1)c1ccc(/C=N/NC(=O)CC#N)cc1 do in these assays?
HCT116 PTEN-null: 88.4; ROMK mod: -0.00787; p97 ATPase inh: 4.4; INS promoter inh: 3.9; HCT116 bCat-KO: 99.7; Lmaj promast: -2.6

What do the screens show for `CCC(C)c1ccc(NC(=O)C/C(C)=N/NC(=O)c2cnccn2)cc1` (stereo unspecified)?
HCT116 PTEN-null: 89.2; ROMK mod: -0.723; p97 ATPase inh: 0.0; INS promoter inh: -19.4; HCT116 bCat-KO: 88.7; Lmaj promast: 42.0

How did S=C(Nc1ccccc1)Nc1ccc(OCc2ccc(Cl)cc2Cl)cc1 do in these assays?
HCT116 PTEN-null: 78.3; p97 ATPase inh: 3.2; INS promoter inh: 40.6; HCT116 bCat-KO: 86.0; Lmaj promast: 18.4

How did CCOc1cc(CNC2CCCC2)ccc1OCc1ccccc1Cl do in these assays?
ROMK mod: -1.08; p97 ATPase inh: 1.8; Lmaj promast: 100.2*

Results for Cc1cccc(N/N=C(\C=N\N)C(=O)c2ccc(Br)cc2)c1 ?
ROMK mod: 0.111; p97 ATPase inh: 2.0; Lmaj promast: 13.5

Results for Cc1ccc(C23CC4CC(CC(NC(=O)NCCN(C)C)(C4)C2)C3)cc1 ?
HCT116 PTEN-null: 23.8; ROMK mod: -2.3; p97 ATPase inh: 0.3; INS promoter inh: -26.1; HCT116 bCat-KO: 41.9; Lmaj promast: 99.0*

What do the screens show for `COc1ccc(-c2cc(C(F)(F)F)c(C#N)c(SCC(=O)O)n2)cc1OC`?
ROMK mod: 0.694; p97 ATPase inh: -8.8

What do the screens show for `Cc1ccc(Cl)c(OCCCCN(C)Cc2ccccc2)c1`?
HCT116 PTEN-null: 55.9; ROMK mod: -0.662; p97 ATPase inh: -3.1; INS promoter inh: -8.6; HCT116 bCat-KO: 53.3; Lmaj promast: 90.6*

Results for COc1ccc(OC)c(NC(=O)C(=O)NNC(=O)COc2ccc(Br)cc2C)c1 ?
ROMK mod: 1.61*; p97 ATPase inh: -6.0; Lmaj promast: -5.7

Results for O=C(Nc1ccccc1C(=O)NC(Cc1ccccc1)C(=O)NC1CCCCC1)c1ccccc1 (stereo unspecified) ?
HCT116 PTEN-null: 84.6; ROMK mod: 0.293; p97 ATPase inh: 0.2; INS promoter inh: -46.7; HCT116 bCat-KO: 81.5; Lmaj promast: 16.9

How did CCOC(=O)C1=C(C)N(c2ccccc2)C(=O)NC1c1cccc([N+](=O)[O-])c1 (stereo unspecified) do in these assays?
HCT116 PTEN-null: 87.1; p97 ATPase inh: -3.4; INS promoter inh: 6.9; HCT116 bCat-KO: 88.9; Lmaj promast: 95.3*

What do the screens show for `Cc1ccc(C)c(SCC(=O)Nc2cc(C)nn2-c2ccc(F)cc2)c1`?
HCT116 PTEN-null: 76.5; p97 ATPase inh: -3.7; HCT116 bCat-KO: 91.6; Lmaj promast: -0.5

How did Cc1cc(N/N=C/c2ccccc2F)nc(NCc2ccccc2)n1 do in these assays?
p97 ATPase inh: -1.8

What do the screens show for `O=c1c2c3c(sc2nc2n1CCCCC2)CCC3`?
HCT116 PTEN-null: 96.3; ROMK mod: -1.04; p97 ATPase inh: -3.0; INS promoter inh: -25.8; HCT116 bCat-KO: 89.4; Lmaj promast: 55.2*

What do the screens show for `Cc1cc(C)cc(NS(=O)(=O)c2ccc3oc(=O)ccc3c2)c1`?
HCT116 PTEN-null: 56.2; ROMK mod: -1.41; p97 ATPase inh: -1.1; INS promoter inh: 0.0; HCT116 bCat-KO: 70.9; Lmaj promast: 16.2

Results for CN(CC/C=C1/c2ccccc2CSc2ccccc21)CCCO ?
HCT116 PTEN-null: 38.1; ROMK mod: -0.718; p97 ATPase inh: -1.1; INS promoter inh: -30.8; HCT116 bCat-KO: 47.0; Lmaj promast: 56.0*

Results for CCOC(=O)CN1CC23C=CC(O2)C(C(=O)Nc2ccc(C(C)=O)cc2)C3C1=O (stereo unspecified) ?
HCT116 PTEN-null: 111.3; p97 ATPase inh: 2.0; HCT116 bCat-KO: 92.3; Lmaj promast: -7.7
